A selection: hits, their analogues and other compounds. The true share with any hit is near 2.3%.
CHO-K1 Ca antag = M1 antagonist counterscreen hit in parental CHO-K1 cells | ATP-induced calcium, Fluo-8 fluorescence | inhibition, % at 3 µM | hit rate 0.6% among 360,000 | AID 602250;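 active = inhibition above a per-plate cutoff, the plate's mean sample inhibition plus 3 SD, cut at about 24% in these data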;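 note: 0% = DMSO plus EC80 ATP and 100% = DMSO alone without ATP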
CHRM1 PAM = human CHRM1 positive allosteric modulation. P11229. activation, % at 3 µM. CHO-K1 hM1, Fluo-8 calcium fluorescence, ACh EC20; 0% = ACh EC20, 100% = maximal ACh. hit rate 0.088% among 360,000; in the data active = activation above about 19%, passing the limit was not always enough
Target sequence (P11229 whole entry, looked up): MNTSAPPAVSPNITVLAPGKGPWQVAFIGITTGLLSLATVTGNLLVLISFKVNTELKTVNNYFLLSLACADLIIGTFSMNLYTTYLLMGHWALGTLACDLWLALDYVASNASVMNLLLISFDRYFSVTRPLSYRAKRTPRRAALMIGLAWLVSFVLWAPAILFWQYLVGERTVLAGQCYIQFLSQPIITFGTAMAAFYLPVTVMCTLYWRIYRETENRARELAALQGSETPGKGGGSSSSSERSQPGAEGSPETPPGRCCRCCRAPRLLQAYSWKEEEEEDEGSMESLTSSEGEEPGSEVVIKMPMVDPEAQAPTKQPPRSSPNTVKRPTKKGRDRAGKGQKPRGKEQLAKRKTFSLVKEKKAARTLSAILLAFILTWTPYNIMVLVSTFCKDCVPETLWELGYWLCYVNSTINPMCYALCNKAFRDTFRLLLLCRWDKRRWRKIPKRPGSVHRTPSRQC
M1 PAM parental = nonselective activator or artifact in parental CHO-K1 calcium assay | ATP EC20, Fluo-8 calcium fluorescence; 0% at ATP EC20, 100% at ATP max | activation, % at 3 µM | hit rate 0.02% among 360,000;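 active = activation above the run cutoff, the mean activation of all test compounds plus 3 SD, cut at about 40% in these data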;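 note: peak over basal fluorescence ratio in a 140 s read after ATP addition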
M1 ag parental = M1 agonist counterscreen hit in parental CHO-K1 cells; AID 602248; hit rate 0.48% among 360,000; Fluo-8 calcium fluorescence; scaled to maximal ATP response, vehicle zero; activation, % at 3 µM; in the data active = activation above about 15%;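 note: untransfected CHO-K1 host cells lacking M1 receptor as counterscreen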
M1 antag = blocks human M1 muscarinic receptor. hit rate 1.3% among 360,000. inhibition, % at 3 µM. CHO-K1 hM1, Fluo-8 calcium fluorescence, ACh EC80 antagonist. P11229. AID 588852;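 active = percent inhibition above its own plate's cutoff, namely the mean of that plate's compound wells plus 3 SD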;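 note: peak over basal fluorescence ratio during 140 s after agonist addition; 0% = ACh EC80 plus DMSO and 100% = DMSO alone without agonist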
CHRM1 agonist = human M1 muscarinic receptor agonism; P11229; CHO-K1 hM1, Fluo-8 calcium fluorescence, agonist mode; 0% DMSO, 100% acetylcholine EC100; activation, % at 3 µM; hit rate 0.33% among 360,000; AID 588814;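 active = activation above the run's mean compound activation plus 3 SD, cut at about 16% in these data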;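 note: peak over basal fluorescence ratio within a 140 s kinetic read after compound addition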
Starred values were filed as active, the others as inactive.

SMILES	CHO-K1 Ca antag	CHRM1 PAM	M1 PAM parental	M1 ag parental	M1 antag	CHRM1 agonist
CCOC(=O)Cc1csc(NC(=O)c2sc3nc4c(C)cc(C)cc4cc3c2N)n1	-10.7	-20.3	11.3	2.1	32.4*	-1.3
CCOC(=O)CNC(=O)CNC(=O)c1nn(-c2ccc(OC)c(Cl)c2)c(=O)c2ccccc12	25.9*	3.2	-9.5	1.8	6.5	-1.4
CN1CCN(c2ccncc2S(=O)(=O)N2CCCCC2)CC1	-6.2	-11.8	11.2	1.5	26.6*	-5.4
OC(CN1CCCC(C(F)(F)F)C1)c1ccccc1 (centres undefined)	-18.5	34.0*	-8.0	0.3	-31.7	2.0
CCOC(=O)N1CCN(C(=O)c2ccc3c(=O)n(CCC4=CCCCC4)c(=O)[nH]c3c2)CC1	6.0	-22.6	-4.3	0.8	66.2*	-5.0
CC(C)(O)c1ccc2c(c1)CCC1C(C)(C(=O)O)CCCC21C (centres undefined)	18.9	1.8	-3.8	-0.1	-1.0	-2.0
CCN1CC(CN(C)Cc2cn(-c3cccc(C)c3)nc2-c2cccc(F)c2)CC1=O (centres undefined)	-17.6	2.4	24.9	5.4	-10.2	-1.9
Cc1cc(=O)[nH]c(SCC(=O)N2CCCCC2)n1	-18.2	9.1	21.6	1.4	-13.4	3.0
O=C(NCCC1=CCCCC1)C1CCN(S(=O)(=O)c2ccccc2C(F)(F)F)CC1	-3.9	8.6	-7.3	0.2	-26.8	-0.5
Cn1c(=O)c2c(nc(CN3CCN(CCO)CC3)n2Cc2ccccc2Cl)n(C)c1=O	-2.8	0.4	-3.3	0.0	3.8	-6.6
O=C(OCc1nnc(-c2ccccc2)o1)c1ccc2ccccc2n1	29.5*	-7.0	-8.2	-0.1	16.0	-4.5
Cc1ccsc1C(=O)NNC(=O)COc1ccccc1Cl	30.8*	5.6	-31.0	-0.1	-4.5	-2.6
CCC[N+]1(CC#CCC(c2ccccc2)c2ccccc2)CCCCC1	-7.3	-26.8	3.9	0.2	63.3*	-7.3
FC(F)Oc1ccc(NC(=S)NC2CCCCCCC2)cc1	8.4	-23.7	-0.2	14.1	34.2*	-5.5
O=C(CC1NCCc2ccccc21)Nc1ccccc1 (centres undefined)	1.7	-0.7	13.0	0.7	4.0	-10.9
O=C1CC(c2ccccc2)=C(c2ccccc2)C1c1ccccc1 (centres undefined)	-3.6	-4.6	20.9	0.4	-3.4	-4.1
O=C(C[n+]1cccc(Br)c1)c1ccc(-c2ccccc2)cc1	0.0	-27.4	13.3	2.9	38.4*	-11.1
Nc1ccc(S(=O)(=O)N2CCCC2)cc1	-2.8	2.2	13.9	0.7	-5.7	-5.1
COc1ccccc1/C=C/C(=O)NC(=S)NCC1CCCO1 (centres undefined)	2.0	-12.4	3.9	4.9	35.5*	-2.7
O=C(c1ccc(OC2CCN(CCc3ccccc3)CC2)cc1)N1CCCC1	-7.7	-9.6	10.9	1.5	8.7	-4.8
CCn1c(CNC(=O)c2cccs2)n[nH]c1=S	2.3	8.5	21.5	7.4	2.3	-5.1
Cc1cccc(NC(=O)c2cc(-c3ccc(C)s3)nc3ccccc23)n1	12.7	-12.0	6.4	3.7	23.1*	-2.1
CN(C)c1ccc(/C=C/C(=O)c2ccc(O)cc2)cc1	25.1*	-17.5	-7.3	53.0*	29.5	52.7*
CC(C)NC1CCC(Nc2ccnc3cc(Cl)ccc23)CC1 (centres undefined)	-4.1	-7.8	-0.5	0.5	0.9	-8.9
CC(=O)c1cccc(NC(=O)COc2ccccc2)c1	31.9*	10.1	-7.9	-0.1	4.4	1.3
SMILES	CHO-K1 Ca antag	CHRM1 PAM	M1 PAM parental	M1 ag parental	M1 antag	CHRM1 agonist
CCCN(CCC)CCCNC(=O)c1ccc2c(c1)N(CC)C(=O)c1ccccc1S2=O (centres undefined)	6.3	-15.8	11.7	-0.2	44.5*	-5.6
Cc1cccc(C)c1C(OCCN(C)C)C1CCCCC1 (centres undefined)	8.4	-26.0	2.9	0.7	99.2*	-8.0
Cc1ccc(C)c(NC(=O)Cc2coc3cc4c(cc23)CCC4)c1	-0.7	27.8*	-0.7	-0.1	8.0	-2.5
CN(C)C(=S)Oc1ccccc1C1SCCS1	-5.4	5.7	-1.7	0.4	-16.6	-4.4
O=C(c1ccc(COc2ccc(Cl)cc2Cl)o1)N1CCCC1	1.8	4.8	-4.3	0.4	-9.2	-1.1
CCOc1ccccc1Nc1cc(C)c2cccc(C)c2n1	5.5	9.2	-10.1	-0.6	-4.1	-4.0
CC(=O)c1c(C)[nH]c(C(=O)Nc2cccc(C#N)c2)c1C	-10.3	-2.9	-5.9	8.0	5.2	1.9
NC(=O)c1c(NC(=O)CN2CCN(S(=O)(=O)c3ccccc3)CC2)sc2c1CCC2	7.0	0.8	-5.8	4.4	4.8	-2.0
CCOC(=O)C1CCc2c(ccc3ccccc23)N1CCC#N (centres undefined)	-8.1	1.3	7.6	0.0	-3.1	-1.3
Cn1c(=O)cc2c3c(c(N4CCCCC4)ccc31)C(=O)c1ccccc1-2	8.5	4.7	-9.1	-0.3	4.0	0.4
Cn1c(=O)c(=O)n(C)c2cc(S(=O)(=O)N3CCC(Cc4ccccc4)CC3)ccc21	-3.4	3.4	7.3	0.9	-0.4	-3.7
O=C(NCc1ccco1)c1ccc2c(c1)N(Cc1ccccc1)C(=O)CS2	-21.9	-28.1	-7.3	1.0	24.1	-13.0
CCc1ccc(NC(=O)C(C)Sc2nnc(CN3CCCC3)o2)cc1 (centres undefined)	-2.1	-1.1	-11.9	0.0	11.7	-1.6
O=C(CSc1nc(-c2ccco2)cc(C(F)(F)F)n1)NC1CCCC1	24.2*	-2.0	4.5	1.6	-3.2	2.6
O=C(NC1CCCC1)c1cc(-c2ccc(Cl)cc2)on1	0.5	-13.0	-12.2	1.1	25.9*	-4.3
CCOC(=O)Cc1csc(NC(=O)c2ccc(NC(C)=O)cc2)n1	-14.9	5.7	10.0	0.8	-4.1	-0.9
CN(C)CCCN1c2ccc3ccccc3c2Sc2cccc(Cl)c21	6.6	4.6	-4.8	-0.1	0.0	-0.5
CCCn1c(N)c(N(CCOC)C(=O)CSc2cc(C)c3cccc(C)c3n2)c(=O)[nH]c1=O	-9.4	-5.7	4.1	0.2	19.3	-2.9
c1ccc(-c2cn(-c3ccccc3)c3[n+]2CCCS3)cc1	0.7	-5.9	-10.2	0.1	7.0	-8.5
O=C(Nc1ccc(Br)c2ccccc12)c1ccc2ccccc2c1O	14.3	-13.9	-10.0	18.0*	23.3	0.6
COc1cccc(N2CCN(CC(=O)Nc3ccccc3C(=O)NCc3ccccc3)CC2)c1	4.1	-11.0	6.1	7.2	34.3*	-0.8
CCn1c(SC(C)C)nnc1-c1cc(-c2ccccc2)sc1N	27.8*	0.8	-9.3	-0.2	3.4	-5.0
COC(=O)c1ccc(C(=O)N(C)C2CCCN(Cc3ccccc3F)C2)cc1 (centres undefined)	-9.7	6.8	7.0	0.1	-12.0	-9.5

Bioassay records deposited in PubChem BioAssay by The Scripps Research Institute Molecular Screening Center.
